# High-throughput results as filed in PubChem BioAssay.
# Only some compounds are listed: those with a hit (about 6.5% of all), similar ones and a draw of the others.
# Lassa entry inh – blocks Lassa virus binding to or entry into cells | AID 540256 | Lassa virus pseudotype entry inhibition, cell reporter | Potency, µM (doses to about 37.9 µM), most hits filed as inhibitors | 300,000 compounds, 1.2% hits; calls by dose curve; tested in HEK293 cells; further: nearly all actives have a fitted effect of over 50% in size
# HCMV inh – blocks human cytomegalovirus replication | HFF cells, HCMV-luciferase reporter, 72 h; stronger effect = lower value | activity change, negative = inhibition, % at 57.5 µM | 410,000 compounds, 4.5% hits; in the data active means activity change below about -60%; inconclusive means no clear call, values can overlap the other calls; inactive means above about -39%
#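 Screen run at 2 compound doses on HFFs infected with reporter HCMV, MOI 1 PFU/cell. Luciferase activity from cell lysates at 72 h post infection gave inhibition relative to buffer-only and Salinomycin wells.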
# Vaccinia Venus – inhibitors of vaccinia virus (Venus reporter). Vaccinia virus Venus reporter expression, fluorescence. 330,000 compounds, 0.46% hits. Potency, µM (series often up to 36.5 µM), most hits filed as inhibitors; calls by dose curve; tested in A549 cells; further: nearly all actives have a fitted effect of over 30% in size
# FMDV antiviral – foot and mouth disease virus antiviral activity | FMDV antiviral cell-based qHTS | Potency, µM (top dose mostly 57.9 µM), most hits filed as inhibitors | 410,000 compounds, 1.2% hits | AID 1159524; calls by dose curve; tested in HEK293T cells; further: read-out not given here; nearly all actives have a fitted effect of over 45% in size
# Vaccinia mCherry – inhibitors of vaccinia virus infection (mCherry reporter signal) | Vaccinia virus mCherry reporter infection, fluorescence | Potency, µM (doses to about 36.5 µM), hits mostly inhibitors | 310,000 compounds, 0.63% hits; calls by dose curve; tested in A549 cells; further: nearly all actives have a fitted effect of over 35% in size
# MARV entry inh – Marburg virus entry inhibition; 300,000 compounds, 1.8% hits; Potency, µM (series often up to 37.8 µM), most hits filed as inhibitors; Marburg virus pseudotyped entry inhibition, cell reporter; AID 540276; calls by dose curve; tested in HEK293 cells
# A number is an active result; – = inactive; ? = inconclusive; · = no result given; + = active, no number.
SMILES,Lassa entry inh,HCMV inh,Vaccinia Venus,FMDV antiviral,Vaccinia mCherry,MARV entry inh
CC(=O)n1cc([C@@H]2C=C(C(=O)N3CCN(Cc4ccccc4)CC3)O[C@H](OCc3ccc(CO)cc3)C2)c2ccccc21,·,-74,?,?,–,·
COc1ccc(N(CC(=O)NCc2ccco2)S(=O)(=O)c2ccccc2)cc1,·,–,–,–,–,–
COc1cccc(-c2nc(N3CCN(C)CC3)c3ccccc3n2)c1O,?,–,?,–,10µM,?
O=C(CCn1cnc(-c2ccccc2)c1-c1ccccc1)N/N=C/c1ccccc1O,23µM,?,·,–,·,?
Cc1cccc(OCCN2C(=O)C(=O)c3cccc(C)c32)c1,–,–,–,–,–,?
CCO[C@@H]1OC(C(=O)Nc2ccccc2)=C[C@H](c2ccc3c(c2)OCO3)[C@H]1CCCO,·,–,–,–,–,·
C[C@H]1C=CCC(=O)N[C@@H](c2ccc3ccccc3c2)[C@@H](C)C=CCC(=O)N[C@@H]1c1ccc2ccccc2c1,·,·,·,·,·,–
Oc1ccccc1-c1n[nH]c(-c2ccccc2O)n1,?,-96,4µM,–,2.8µM,?
COc1cccc(C(=O)Nc2cccc(C(=O)N3CCOCC3)c2)c1,–,-66.4,·,–,·,?
COc1ccc(C2=C/C(=C\c3cccc(OC(C)=O)c3)C(=O)O2)cc1,–,-65,·,–,·,–
COc1ccc2c(c1)[C@@]1(OCCC=C[C@@H]1C)C(=O)N2Cc1ccccc1C(F)(F)F,·,·,·,·,·,–
O=C(CSc1nc2ccccc2n1CC(=O)N1CCOCC1)N1CCCC1,–,–,–,–,–,?
COC(=O)/C=C1\N/C(=N\c2nc(C)cc(C)n2)N(c2ccc(C)c(C)c2)C1=O,?,–,?,25µM,?,–
CCCCc1ccc(NC(=O)c2cnccn2)cc1,11µM,–,–,–,?,7.9µM
CCOc1ccccc1N(CC)C(=O)c1ccc2c(=O)n3c(nc2c1)CCCCC3,–,?,–,–,–,8.9µM
COc1ccc2nc(SCC(C)=O)c(C#N)cc2c1,5.6µM,–,–,–,–,?
Cc1ccc(C)c(N2CCN(C(=O)CN3C(=O)COc4ccc(S(=O)(=O)N5CCOCC5)cc43)CC2)c1,–,–,–,–,–,–
COc1ccc(-n2c(C)cc(C(=O)CSc3ccc(NC(C)=O)cc3)c2C)cc1,?,–,–,–,–,–
COc1ccc(C)cc1NC(=O)CSc1nnc(COc2ccc(Cl)cc2)n1Cc1ccco1,–,-84,·,–,·,?
CCC(=O)N1CCN(c2ccc(NC(=O)c3ccc([N+](=O)[O-])o3)cc2)CC1,?,-98.3,?,–,?,–
O=C(COC(=O)c1ccccc1O)NC12CC3CC(CC(C3)C1)C2,–,–,–,–,–,?
O=C(COc1ccc(Cl)cc1Cl)N/N=C1\CCCc2ccccc21,–,–,–,–,–,–
CN(C)c1ccc([C@H]2[C@@H]3C(=O)N(c4ccc(C(=O)O)cc4)C(=O)[C@H]3ON2c2ccccc2)cc1,·,·,·,·,·,–
O=[N+]([O-])/C=C\c1ccc(N2CCOCC2)cc1,·,–,·,18µM,·,·
Cc1cc(N2CCCCC2)nc2ccc(NC(=O)c3ccc(Br)o3)cc12,?,–,–,40µM,?,?
SMILES,Lassa entry inh,HCMV inh,Vaccinia Venus,FMDV antiviral,Vaccinia mCherry,MARV entry inh
Cc1nnc(NC(=O)c2nn(CC(C)C)c(=O)c3ccccc23)s1,–,–,–,–,–,–
COc1ccccc1CC(Cc1nc2ccccc2[nH]1)c1nc2ccccc2[nH]1 (configuration not stated),–,–,–,–,–,?
O=C(c1ccco1)N1CCN(C(=O)c2ccc(-c3cccc(C(F)(F)F)c3)o2)CC1,5µM,–,–,–,–,?
CC(C)NC(=O)CSc1c2c(nc3ccccc13)CCCC2,–,-71.8,–,–,–,–
CN(CCc1ccccc1)C(=O)c1ccc(NC(=O)Cc2ccc(NC(=O)C3CCCN(C(=O)c4ccccc4)C3)cc2)cc1 (configuration not stated),·,-76.0,–,?,?,·
COC(=O)c1ccc(NC(=O)CCc2nnc3ccc(NCc4ccco4)nn23)cc1,–,+,–,–,–,–
CCOc1ccc(NC(=O)c2cccc3ccccc23)cc1,·,–,·,–,·,·
COc1ccccc1N1CCN(c2ncnc3c2nc2n3CCCC2)CC1,–,–,–,?,–,–
